Hits are enriched below; roughly 12% of the tested compounds scored in any of these assays.
JMJD2A Tudor inh: JMJD2A Tudor domain (human) inhibition | O75164 | Potency, µM (titrated, usually from 114 µM), most hits filed as inhibitors | AlphaScreen JMJD2A-Tudor / H3K4me3 peptide binding | 4.4% of 390,000 active | AID 504339; also: nearly all actives have a fitted effect of over 50% in size
PI5P4K alpha inh: blocks human PI5P4K alpha kinase activity; 1.2% of 330,000 active; P48426; PI5P4Kalpha enzyme, ADP-Glo luminescence, 60 min; active compounds read low; max response, %; active = max response of -50% or lower; inconclusive = between -30% and -50%; inactive = -30% or higher; also: value at the top dose of about 77 µM
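Controls without substrate or without enzyme flank wells where PI5P4Kalpha converts substrate using 5 microM ATP (final). Incubation lasts 60 minutes at room temperature; ADP formed is read by ADP-Glo luminescence.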
HP1b binding inh: inhibitors of HP1-beta chromodomain binding to methylated histone tails; P83916; AlphaScreen HP1-beta / biotin-H3K9me3 peptide binding; Potency, µM (top dose mostly 114 µM), hits mostly inhibitors; 0.56% of 390,000 active; AID 540317; also: nearly all actives have a fitted effect of over 70% in size
Target sequence (P83916 whole entry, looked up): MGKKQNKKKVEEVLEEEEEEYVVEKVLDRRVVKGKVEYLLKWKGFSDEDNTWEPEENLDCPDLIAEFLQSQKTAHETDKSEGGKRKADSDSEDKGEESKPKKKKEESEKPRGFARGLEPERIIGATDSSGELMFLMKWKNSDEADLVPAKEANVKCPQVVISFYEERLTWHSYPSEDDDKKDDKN
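HP1-beta protein (50 nM final) preincubated 30 min at room temperature with biotinylated H3(1-18)K9me3 peptide (50 nM) in PBS pH 7.4, 0.01% Tween-20, then compound added for 30 min. AlphaScreen streptavidin donor/nickel chelate acceptor beads (10 ug/mL final), 30 min dark, luminescence read.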
G9a block: inhibitors of human histone lysine methyltransferase G9a; G9a H3K9 monomethylation, AlphaScreen, 2 h; 8.8% of 350,000 active; Q96KQ7; Potency, µM (doses to about 102 µM), actives largely listed as inhibitors; also: nearly all actives have a fitted effect of over 75% in size
Target sequence (Q96KQ7 913-1193 limits assumed): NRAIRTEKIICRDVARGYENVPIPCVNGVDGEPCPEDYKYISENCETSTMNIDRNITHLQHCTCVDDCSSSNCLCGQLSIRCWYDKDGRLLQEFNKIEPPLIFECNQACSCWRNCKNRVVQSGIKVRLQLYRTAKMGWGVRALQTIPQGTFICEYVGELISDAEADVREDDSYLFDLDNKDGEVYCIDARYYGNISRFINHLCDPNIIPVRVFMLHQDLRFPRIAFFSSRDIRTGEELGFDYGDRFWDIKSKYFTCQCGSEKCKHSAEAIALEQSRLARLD
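Step 1: enzyme (final 20 nM) with compound, 15 min RT. Step 2: substrate peptide 500 nM and SAM 20 uM, 2 h RT. Step 3: anti-H3K9me1 antibody and AlphaScreen beads, 10 min, then plate read.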
BAZ2B inh: inhibitors of human BAZ2B bromodomain. AlphaScreen BAZ2B-H3K14Ac peptide displacement. Potency, µM (series often up to 114 µM), most hits filed as inhibitors. 4.4% of 360,000 active. AID 504333; also: nearly all actives have a fitted effect of over 60% in size
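AlphaScreen displacement of biotin-H3(5-23)K14Ac peptide (50 nM final) from BAZ2B (50 nM final) in PBS pH 7.4, 0.01% Tween-20; complex preformed 30 min RT, then compounds (top 110 uM) 30 min RT, beads 20 min dark.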
PLK1 PBD inh: blocks phosphopeptide binding to human PLK1 polo-box domain | P53350 | Plk1 PBD binding of FITC phosphopeptide, fluorescence polarization | Potency, µM, most hits filed as inhibitors | 2.8% of 360,000 active; also: series mostly up to about 57 µM; nearly all actives have a fitted effect of over 65% in size
Large screens that a line does not name were inactive. Unless noted, calls follow the shape of the dose curve; as a rule, active = well fitted curve in the direction sought with a large enough effect; inconclusive = small, poorly fitted or top-dose-only effect, or another doubt; inactive = no such curve, though single readings can be large; an effect the other way counts as inactive or inconclusive.

CC(C)(C)OC(=O)N[C@@H](Cc1ccccc1)c1nnc(S(=O)(=O)Cc2cccc(F)c2)o1	G9a block 35µM, PLK1 PBD inh 6µM
CCOc1ccc(N2C(=O)CC(Sc3nnnn3-c3ccccc3)C2=O)cc1 (stereo not drawn)	G9a block 10µM
CC(C)(C)c1nc(SCC(=O)NCc2ccco2)c2ccccc2n1	G9a block 50.1µM, BAZ2B inh inconclusive
Cc1ccc(C(=O)CNc2cccc([N+](=O)[O-])c2)cc1	G9a block inconclusive
O=C1OC(c2ccccc2)=C/C1=C\N1CCOCC1	JMJD2A Tudor inh inconclusive, G9a block 8.9µM (no result: PI5P4K alpha inh)
CCOc1ccc(CCNC(=O)COC(=O)COc2ccccc2C)cc1OCC	none
C=CCn1c(SCC(=O)NCc2ccc3c(c2)OCO3)nc2scc(-c3ccccc3)c2c1=O	none
COc1cc(OC)cc(C(=O)NC(=S)NNC(=O)Cc2cccs2)c1	PI5P4K alpha inh inconclusive, G9a block 8.9µM
COc1cccc(NC(=O)C(OC(=O)c2cnc(C)cn2)c2ccccc2)c1 (stereo not drawn)	G9a block 44.7µM
CC(=O)Nc1cc(NC(C)=O)cc(C(=O)NCC2(N3CCOCC3)CCCCC2)c1	JMJD2A Tudor inh inconclusive, BAZ2B inh inconclusive
COc1ccc(/C=C2\OC(=O)c3c(OC)cccc32)cc1OC	none
CNC(=O)c1cc(Cl)c(OC)c(OC)c1	HP1b binding inh inconclusive, G9a block 7.94µM, PLK1 PBD inh 26.7µM
Cn1c(=O)c2c(SCC(=O)N3CCc4ccccc43)nc(-c3cccc(F)c3)nc2n(C)c1=O	none (no result: PI5P4K alpha inh, PLK1 PBD inh)
COCCCNC(=O)c1cc(OC)c(OC)c(OC)c1	PLK1 PBD inh 29.9µM
Cc1ccc(CNC(=O)c2ccccc2SCC(=O)NCC2CCCCC2)cc1	G9a block 45µM
Cc1ccc(C(=O)NNC(=O)Cc2nc3nc(C)cc(C)n3n2)cc1	none (no result: G9a block)
CCOC(=O)CSc1nnc(NC(=O)CCc2ccccc2)s1	none
CCc1ccc(C(=O)NNC(=O)OC)cc1	JMJD2A Tudor inh inconclusive, HP1b binding inh inconclusive, PLK1 PBD inh 9.5µM
COCCNC(=O)CCN1N=C(c2ccccc2)CCC1=O	none
CC(=O)c1cc(NC(=O)c2ccc(C)cc2)c(=O)oc1/C=C/N(C)C	none
CCC(NC(=O)CCc1c(C)c2cc3c(C)c(C)oc3cc2oc1=O)C(=O)N[C@@H](Cc1ccccc1)C(=O)O (stereo partly drawn)	JMJD2A Tudor inh inconclusive, G9a block inconclusive, BAZ2B inh 50µM
CC(=NNC(=O)c1cccc(S(=O)(=O)N2CCOCC2)c1)c1ccc(Cl)cc1	none (no result: G9a block, BAZ2B inh)
O=C1NCCNC(=O)c2ccccc2OCCOc2ccccc21	none
NC(=O)C1CCN(C(=O)c2ccc(NS(=O)(=O)c3ccc(F)c(F)c3)cc2)CC1	none
COC(=O)c1ccccc1NC(=O)Cn1c(=O)n(CCC(=O)NCc2ccc3c(c2)OCO3)c(=O)c2ccccc21	none (no result: PI5P4K alpha inh, PLK1 PBD inh)
CC(=O)c1ccc(OCC(O)CN2CCN(c3ccc(F)cc3)CC2)cc1 (stereo not drawn)	G9a block inconclusive, BAZ2B inh inconclusive
COc1ccc(-c2cc(C(=O)Nc3sc4c(c3C(N)=O)CCC(C)C4)no2)cc1 (stereo not drawn)	none (no result: PI5P4K alpha inh, PLK1 PBD inh)
COc1ccc(C2CC(c3ccccc3)=NN2C(=S)Nc2ccccc2)cc1 (stereo not drawn)	G9a block inconclusive, BAZ2B inh inconclusive
O=C1NC(=S)NC(=O)C1=Cc1ccccc1C(=O)O	JMJD2A Tudor inh 25.1µM, PI5P4K alpha inh -73.0, PLK1 PBD inh 23.8µM (no result: G9a block, BAZ2B inh)
O=C(O)CC(NCc1ccco1)C(=O)OCC1CCCO1 (stereo not drawn)	JMJD2A Tudor inh inconclusive, G9a block 7.9µM, BAZ2B inh 50µM
COCc1cc(C)n(CC(=O)Nc2ccccc2OC)c(=O)c1C#N	JMJD2A Tudor inh inconclusive, HP1b binding inh inconclusive, PLK1 PBD inh 27µM
Cc1[nH]c(C)c(S(=O)(=O)N2CCN(c3ccccc3)CC2)c1C(=O)N1CCCC1	G9a block 44.7µM
COc1ccc(N2CCN(C(=O)CCS(=O)(=O)c3ccc(OC)cc3)CC2)cc1	G9a block inconclusive

High-throughput results as filed in PubChem BioAssay.
